# Results published in PubChem BioAssay (Tox21).
# Several values for one entry are separate records, joined by “and”; a condition that tells them apart may be missing. Equal values may be shown once. Unmarked numbers belong to inactive results. Results filed as inconclusive are left out. Where a call stands in place of a potency, no number is given. Activity calls are given as the source filed them. Unless noted, the call rests on the fitted dose curve; in most records, active means well fitted curve in the direction sought with a large enough effect in the repeat runs; inconclusive means weak or mixed curves; inactive means no such curve, though single readings can be large; an effect the other way counts as inactive or inconclusive.
# Tests used:
# [1] = qHTS assay to identify small molecule agonists of H2AX (AID 1224845; active means well fitted activation curve with a large enough effect in the signal ratio in the repeat runs, not every such curve was filed as active; the % refers to the signal ratio)
# How it was run: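 Wild-type CHO-K1 cells, plated overnight, exposed 3hr at 37C to 15 concentrations (0.76% DMSO final). Lysed, then HTRF anti-pH2AX (S139) cryptate and anti-H2AX-d2 antibodies, 24 hr room temperature; 665/620 nm emission read.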
# [2] = qHTS assay to identify small molecule agonists of the hypoxia (HIF-1) signaling pathway (AID 1224846; active means well fitted activation curve with a large enough effect in the signal ratio in the repeat runs, not every such curve was filed as active; the % refers to the signal ratio)
# How it was run: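 ME-180 HRE-bla reporter cells; compounds in DMSO, 17 h at 37C; read-out beta-lactamase via CCF4-AM FRET.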
# [3] = qHTS assay to identify small molecule agonists of H2AX - cell viability counter screen (AID 1224847; calls by dose curve; further: nearly all actives have a fitted effect of over 30% in size; further: potency means the concentration at half of the fitted maximal effect)
# How it was run: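 CHO-K1 cells plated overnight at 37C, then exposed 3 h at 37C to compounds at 15 concentrations (0.76% DMSO final). Viability by CellTiter-Glo luminescence after 30 min at room temperature.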
# [4] = qHTS assay to identify small molecule antagonists of the estrogen related receptor (ERR) signaling pathway from Tox21 library (AID 1224848); further: nearly all actives have a fitted effect of over 50% in size; further: potency means the concentration at half of the fitted maximal effect
# How it was run: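 Quantitative high-throughput format: ERR reporter cells (2,000/well) pre-incubated 6 h, treated 18 h at 37 C with compounds in DMSO alongside positive and negative controls, then read by ONE-Glo luminescence.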
# [5] = qHTS assay to identify small molecule agonists of the estrogen related receptor (ERR) signaling pathway from Tox21 library (AID 1224849; calls by dose curve; further: nearly all actives have a fitted effect of over 15% in size); conditions: ERR reporter cell line, ONE-Glo luciferase, 18 h
# How it was run: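 Luciferase activity in ERR pathway reporter cells served as the agonist readout; exposure lasted 18 h at 37 C, with ONE-Glo detection after 30 min at room temperature.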
# [6] = qHTS RealTime-Glo MT Cell Viability Assay in HepG2 cells - 24 hour (AID 1224867); further: nearly all actives have a fitted effect of over 50% in size
# How it was run: (§1)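 Tox21 10K library screened in qHTS format on HepG2 cells carrying RealTime-Glo reagents. Compounds were added after a 5 h preincubation, and the luminescent signal from continuous culture was measured repeatedly during 40 h treatment.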
# [7] = A CellTox Green Cytotoxicity Assay to monitor cytotoxicity in HEK293 cells - 0 hour (AID 1224869); further: nearly all actives have a fitted effect of over 50% in size
# How it was run: (§2)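 Real-time, in one plate: 600 HEK293 cells/well with dead-cell DNA dye, pinned compound after 5 h, 37 C incubation over 40 h; viable cells give no appreciable fluorescence.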
# [8] = qHTS RealTime-Glo MT Cell Viability Assay in HepG2 cells - 40 hour (AID 1224870); further: nearly all actives have a fitted effect of over 50% in size
# How it was run: (§3)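 HepG2 cells (600/well) mixed with RealTime-Glo MT reagent, settled 5 h at 37 C/5% CO2 before compound addition. Nonlytic NanoLuc luminescence from viable-cell prosubstrate reduction read repeatedly during 40 h treatment at 37 C.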
# [9] = A CellTox Green Cytotoxicity Assay to monitor cytotoxicity in HEK293 cells - 40 hour (AID 1224871); further: nearly all actives have a fitted effect of over 45% in size
# How it was run: as §2
# [10] = qHTS RealTime-Glo MT Cell Viability Assay in HepG2 cells - 8 hour (AID 1224873); further: nearly all actives have a fitted effect of over 55% in size
# How it was run: as §3
# [11] = A CellTox Green Cytotoxicity Assay to monitor cytotoxicity in HEK293 cells - 24 hour (AID 1224875); further: nearly all actives have a fitted effect of over 45% in size
# How it was run: as §2
# [12] = A CellTox Green Cytotoxicity Assay to monitor cytotoxicity in HepG2 cells - 16 hour (AID 1224876); further: nearly all actives have a fitted effect of over 45% in size
# How it was run: (§4)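 Cytotoxicity was tracked as dead-cell DNA fluorescence in HepG2 cells treated with test compounds at 37 C; each time-point value comes from one kinetic series spanning 0, 8, 16, 24, 32 and 40 h.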
# [13] = A CellTox Green Cytotoxicity Assay to monitor cytotoxicity in HepG2 cells - 24 hour (AID 1224878); further: nearly all actives have a fitted effect of over 45% in size
# How it was run: as §4
# [14] = A CellTox Green Cytotoxicity Assay to monitor cytotoxicity in HepG2 cells - 40 hour (AID 1224879); further: nearly all actives have a fitted effect of over 40% in size
# How it was run: as §4
# [15] = qHTS RealTime-Glo MT Cell Viability Assay in HEK293 cells - 0 hour (AID 1224880)
# How it was run: (§5)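 Kinetic, non-lysing viability readout. Seed HEK293 (600/well) with reagent, incubate 5 h at 37 C/5% CO2, pin 23 nL compound in DMSO, incubate at 37 C, read luminescence at 0, 8, 16, 24, 32, 40 h.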
# [16] = qHTS RealTime-Glo MT Cell Viability Assay in HEK293 cells - 32 hour (AID 1224868)
# How it was run: (§6)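 Luminescence generated by NanoLuc from substrate produced by living HEK293 cells served as the viability signal. Each value reflects the reading at its stated time point during continuous 40 h compound exposure at 37 C.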
# [17] = qHTS RealTime-Glo MT Cell Viability Assay in HEK293 cells - 16 hour (AID 1224872)
# How it was run: as §6
# [18] = qHTS RealTime-Glo MT Cell Viability Assay in HEK293 cells - 40 hour (AID 1224874); conditions: RealTime-Glo luminescence; max response: stronger effect = lower value; further: nearly all actives have a fitted effect of over 50% in size
# How it was run: as §5
# [19] = qHTS RealTime-Glo MT Cell Viability Assay in HepG2 cells - 32 hour (AID 1224877); further: nearly all actives have a fitted effect of over 55% in size
# How it was run: as §1
# [20] = A CellTox Green Cytotoxicity Assay to monitor cytotoxicity in HEK293 cells - 32 hour (AID 1224881); further: nearly all actives have a fitted effect of over 40% in size
# How it was run: as §2
structure (smiles),measurement,setting,value
Cn1c(-c2ccccc2)cc(-c2ccccc2)[n+]1C,Potency,[1],inactive
same,outcome,[2],inactive
same,Potency,[3],inactive
same,Potency,[4],17.2 µM (active) and 21.7 µM (active)
same,"activity change, positive = activation",[5]; at 92.4 µM (top of the series),-54.1% and -52.6%
same,Potency,[6],inactive
same,Potency,[7],inactive
same,Potency,[8],inactive
same,Potency,[9],inactive
same,Potency,[10],inactive
same,Potency,[11],inactive
same,Potency,[12],inactive
same,Potency,[13],inactive
same,Potency,[14],inactive
same,Potency,[15],inactive
CCOP(=S)(OCC)OP(=S)(OCC)OCC,Potency,[1],inactive
same,outcome,[2],inactive
same,Potency,[3],inactive
same,Potency,[4],inactive
same,"activity change, positive = activation",[5]; at 92.4 µM (top of the series),-12.2% and -0.199%
same,Potency,[6],inactive
same,Potency,[16],inactive
same,Potency,[7],inactive
same,Potency,[8],inactive
same,Potency,[9],inactive
same,Potency,[17],inactive
same,Potency,[10],inactive
same,max response,[18],3.87% and 10.7%
same,Potency,[11],inactive
same,Potency,[12],inactive
same,Potency,[19],inactive
same,Potency,[13],inactive
same,Potency,[14],inactive
same,Potency,[15],inactive
same,Potency,[20],inactive
COc1ccc(C=O)cc1OC,Potency,[1],inactive
same,outcome,[2],inactive
same,Potency,[3],inactive
same,Potency,[4],inactive
same,"activity change, positive = activation",[5]; at 92.4 µM (top of the series),-3.94% and -4.02%
same,Potency,[6],inactive
same,Potency,[16],inactive
same,Potency,[7],inactive
same,Potency,[9],inactive
same,Potency,[17],inactive
same,Potency,[10],inactive
same,Potency,[11],inactive
same,Potency,[12],inactive
same,Potency,[13],inactive
same,Potency,[14],inactive
same,Potency,[15],inactive
Brc1ccc(Br)cc1,Potency,[1],inactive
same,outcome,[2],inactive
same,Potency,[3],inactive
same,Potency,[4],inactive
same,"activity change, positive = activation",[5]; at 92.4 µM (top of the series),7.62% and 5.83%
same,Potency,[6],inactive
same,Potency,[16],inactive
same,Potency,[7],inactive
same,Potency,[8],inactive
same,Potency,[9],inactive
same,Potency,[17],inactive
same,Potency,[10],inactive
same,Potency,[11],inactive
same,Potency,[12],inactive
same,Potency,[13],inactive
same,Potency,[14],inactive
same,Potency,[15],inactive
same,Potency,[20],inactive
COP(=S)(OC)Oc1ccc(S(=O)(=O)N(C)C)cc1,Potency,[1],inactive
same,outcome,[2],inactive
same,Potency,[3],inactive
same,Potency,[4],inactive
same,"activity change, positive = activation",[5]; at 42.5 µM (top of the series),-5.44%
same,"activity change, positive = activation",[5]; at 92.4 µM (top of the series),-12.4%
same,Potency,[6],inactive
same,Potency,[16],inactive
same,Potency,[7],inactive
same,Potency,[8],inactive
same,Potency,[9],inactive
same,Potency,[17],inactive
same,Potency,[10],inactive
same,Potency,[11],inactive
same,Potency,[12],inactive
same,Potency,[19],inactive
same,Potency,[13],inactive
same,Potency,[14],inactive
same,Potency,[15],inactive
same,Potency,[20],inactive
O=NN(c1ccccc1)c1ccccc1,Potency,[1],inactive
same,outcome,[2],inactive
same,Potency,[3],inactive
same,Potency,[6],inactive
same,Potency,[16],inactive
same,Potency,[7],inactive
same,Potency,[8],inactive
same,Potency,[9],inactive
same,Potency,[17],inactive
same,Potency,[10],inactive
same,max response,[18],1.85% and 24%
same,Potency,[11],inactive
same,Potency,[12],inactive
same,Potency,[13],inactive
same,Potency,[14],inactive
same,Potency,[15],inactive
same,Potency,[20],inactive
O=[N+]([O-])/N=C1\NCCN1Cc1ccc(Cl)nc1,Potency,[1],inactive
same,outcome,[2],inactive
same,Potency,[3],inactive
same,Potency,[4],inactive
same,"activity change, positive = activation",[5]; at 42.5 µM (top of the series),0.753%
same,"activity change, positive = activation",[5]; at 92.4 µM (top of the series),-0.637%
same,Potency,[6],inactive
same,Potency,[7],inactive
same,Potency,[9],inactive
same,Potency,[17],inactive
same,Potency,[10],inactive
same,max response,[18],1.13% and 0.238%
same,Potency,[11],inactive
same,Potency,[12],inactive
same,Potency,[19],inactive
same,Potency,[13],inactive
same,Potency,[14],inactive
same,Potency,[15],inactive
CCCCOC(=O)COC(=O)c1ccccc1C(=O)OCCCC,Potency,[1],inactive
same,outcome,[2],inactive
same,Potency,[3],inactive
same,Potency,[4],inactive
same,"activity change, positive = activation",[5]; at 92.4 µM (top of the series),4.38% and 0.695%
same,Potency,[6],inactive
same,Potency,[16],inactive
same,Potency,[7],inactive
same,Potency,[9],inactive
same,Potency,[17],inactive
same,Potency,[10],inactive
same,Potency,[11],inactive
same,Potency,[12],inactive
same,Potency,[19],inactive
same,Potency,[13],inactive
same,Potency,[14],inactive
same,Potency,[15],inactive
same,Potency,[20],inactive
ClCC(Cl)CCl,Potency,[1],inactive
same,outcome,[2],inactive
same,Potency,[3],inactive
same,Potency,[4],inactive
same,"activity change, positive = activation",[5]; at 92.4 µM (top of the series),8.78% and 5.09%
same,Potency,[6],inactive
same,Potency,[16],inactive
same,Potency,[7],inactive
same,Potency,[8],inactive
same,Potency,[9],inactive
same,Potency,[17],inactive
same,Potency,[10],inactive
same,max response,[18],3.83% and -1.84%
same,Potency,[11],inactive
same,Potency,[12],inactive
same,Potency,[13],inactive
same,Potency,[14],inactive
same,Potency,[15],inactive
same,Potency,[20],inactive
CCNCC,Potency,[1],inactive
same,outcome,[2],inactive
same,Potency,[3],inactive
same,Potency,[4],inactive
same,"activity change, positive = activation",[5]; at 92.4 µM (top of the series),1.09% and 1.12%
same,Potency,[6],inactive
same,Potency,[7],inactive
same,Potency,[8],inactive
same,Potency,[9],inactive
same,Potency,[17],inactive
same,Potency,[10],inactive
same,max response,[18],-0.119% and -1.58%
same,Potency,[11],inactive
same,Potency,[12],inactive
same,Potency,[19],inactive
same,Potency,[13],inactive
same,Potency,[14],inactive
same,Potency,[15],inactive
same,Potency,[20],inactive
Cc1cccc(N=Nc2ccc(N(C)C)cc2)c1,Potency,[1],inactive
same,outcome,[2],inactive
same,Potency,[3],101 µM (active)
same,Potency,[4],inactive
same,"activity change, positive = activation",[5]; at 92.4 µM (top of the series),234% (active) and 86.9% (active)
same,Potency,[6],inactive
same,Potency,[7],inactive
same,Potency,[8],inactive
same,Potency,[9],inactive
same,Potency,[11],inactive
same,Potency,[12],inactive
same,Potency,[13],inactive
same,Potency,[14],inactive
same,Potency,[15],inactive
